Assay outcomes (PubChem BioAssay)
SENP8 block-1 – SENP8 protease inhibition. Q96LD8. purified SENP8, Z-RLRGG-aminoluciferin cleavage, luminescence. inhibition, % at 10 µM. actives 1.2% (n = 330,000); in the data active means inhibition above about 50%
Target sequence (Q96LD8 whole entry, looked up): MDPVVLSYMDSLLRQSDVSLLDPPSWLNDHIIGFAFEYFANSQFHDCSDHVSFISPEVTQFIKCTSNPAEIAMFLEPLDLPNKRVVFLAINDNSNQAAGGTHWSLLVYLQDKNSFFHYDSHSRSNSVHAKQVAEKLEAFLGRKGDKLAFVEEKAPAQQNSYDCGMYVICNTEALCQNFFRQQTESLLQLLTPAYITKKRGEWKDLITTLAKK
SENP6 block – SENP6 protease inhibition; Recombinant SENP6 catalytic domain, aminoluciferin luminescence; inhibition, % at 10 µM; actives 1.8% (n = 330,000); AID 2599;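 active means inhibition above about 50% at the single tested dose, limit read from the data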
SENP8 block-2 – blocks human SENP8 cleavage of Nedd8 substrate. Q96LD8. recombinant SENP8, Nedd8 substrate fluorescence. inhibition, % at 20 µM. actives 0.64% (n = 360,000). AID 602440; in the data active means inhibition mostly above about 40%, no sharp cut-off; inactive means mostly below about 27%
SENP7 inh – blocks the human protease SENP7; recombinant SENP7, Z-RLRGG-aminoluciferin luminescence, 40 min; inhibition, % at 5 µM; actives 1.5% (n = 330,000); AID 434973;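 active means inhibition above about 50% at the single test dose, limit read from the data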
Platelet DG rel – modulates dense granule release in human platelets. human platelet-rich plasma, SFLLRN dense granule ATP release, luminescence. inhibition, %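 (compounds screened at 7.5 µM in platelet-rich plasma)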. actives 0.22% (n = 300,000). AID 1663;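 active means mean replicate score, as percent of positive control, at or above 50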
SENP8 confirm – human SENP8 inhibition, confirmed | inhibition, % at 12.5 µM | actives 40% (n = 6,200) | shares compounds with SENP7 inh | AID 488912 | Recombinant SENP8, Z-RLRGG-aminoluciferin luminescence, 60 min;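 active means mean inhibition across replicates above about 50%, limit read from the data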
SENP6 conf – confirmation of human SENP6 protease inhibitors | shares compounds with SENP7 inh | recombinant SENP6, Z-RLRGG-aminoluciferin luminescence | inhibition, % at 12.5 µM | actives 58% (n = 6,200) | AID 488915
SENP7 conf – confirmation of human SENP7 protease inhibitors; AID 488917; actives 69% (n = 6,200); shares compounds with SENP7 inh; inhibition, % at 12.5 µM; recombinant SENP7, Z-RLRGG-aminoluciferin luminescence, 40 min
Casp3 select – inhibits human caspase-3 in SENP selectivity test | inhibition, % at 12.5 µM | shares compounds with SENP7 inh | purified caspase-3, Z-DEVD-aminoluciferin luminescence, 60 min | actives 60% (n = 6,200) | AID 488918;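 active means mean inhibition above about 50%, limit read from the data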
Target sequence (P42574 28-227 limits assumed): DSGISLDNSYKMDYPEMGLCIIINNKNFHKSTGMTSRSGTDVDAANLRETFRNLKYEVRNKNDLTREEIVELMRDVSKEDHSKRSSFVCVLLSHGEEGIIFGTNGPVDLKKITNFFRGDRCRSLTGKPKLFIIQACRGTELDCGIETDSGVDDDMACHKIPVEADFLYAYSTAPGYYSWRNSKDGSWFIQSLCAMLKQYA
SENP luc ctr – counter-screen for SENP inhibitors: luminescence interference; actives 39% (n = 6,200); Pre-incubated SENP8/Z-RLRGG-aminoluciferin, luciferase luminescence interference; inhibition, % at 12.5 µM; shares compounds with SENP7 inh;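 active means mean inhibition above about 50% when retested at one dose, limit read from the data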
Hits are given with their value; . = inactive; / = no result given. In the library only some 2.4% were active in any assay of this set; here they are far more common.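 How the source made its calls, unless noted: active means mean inhibition above about 50% in the one-dose retest (limit read from the data); inactive means the rest.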

SMILES	SENP8 block-1	SENP6 block	SENP8 block-2	SENP7 inh	Platelet DG rel	SENP8 confirm	SENP6 conf	SENP7 conf	Casp3 select	SENP luc ctr
O=c1cc(-c2ccc(O)cc2)oc2cc(O)cc(O)c12	54	70	.	.	.	52	51	75	.	62
COc1ccc(CCC(=O)OCC(=O)NC2CCCC2)cc1OC	/	/	.	/	/	/	/	/	/	/
Cc1cccc(Nc2ccccc2C(=O)OCC(=O)NCc2ccco2)c1C	.	.	.	.	.	/	/	/	/	/
COCCNCc1cc(C)n(-c2cc(S(=O)(=O)N3CCOCC3)ccc2N2CCCC2)c1C	/	/	.	/	/	/	/	/	/	/
CC(=O)Nc1ccc(NC2=CC(=O)c3ccccc3C2=O)cc1	.	.	.	.	.	/	/	/	/	/
CN(C)CCCN(C(=O)COc1ccccc1)c1nc2c(F)cccc2s1	.	.	.	61	.	.	.	.	.	.
O=[N+]([O-])c1cccc(NN=Nc2ccccc2)c1	70	64	.	69	.	71	69	88	.	67
Cc1cccc(-c2nnc(-c3ccc(N)cc3)o2)c1	.	.	.	53	.	.	65	88	63	.
O=C(CCC1CCCCC1)NCc1cccnc1	.	.	.	.	.	/	/	/	/	/
CC(C)(C)c1nnc(NS(=O)(=O)c2cc(Cl)ccc2Cl)s1	.	.	.	.	.	/	/	/	/	/
Cc1cc(/C=C2/C(=O)NN(c3ccccc3)C2=O)c(C)n1-c1ccc(O)cc1	56	78	50	.	.	.	66	91	62	.
CNC(C)C#Cc1ccc2oc3cccc(OC)c3c(=O)c2c1 (configuration not stated)	.	.	.	.	.	/	/	/	/	/
Clc1c(-c2ccccc2)nc2ccccn12	55.4	64.7	.	54.5	.	.	.	79.7	65.8	.
Cc1ccc2c(c1)nnn2C1CCN(CC(=O)N2CCN(c3ccc(F)cc3)CC2)CC1	.	.	.	64	.	.	.	.	.	.
Cc1csc(N/N=C/c2ccc(O)c([N+](=O)[O-])c2)n1	55	69	.	.	.	.	89	.	.	.
O=C(N/N=C/c1ccc(N2CCOCC2)cc1)c1cccs1	63	74	.	76	.	67	69	92	90	70
C=CCN(CC=C)c1cnn(-c2nc3ccccc3[nH]2)c(=O)c1Cl	58.0	86.6	.	76.5	.	71.0	76.6	94.3	91.2	.
O=C(Nc1ccc(Cl)cc1)C1=Cc2cc(Cl)ccc2OC1	.	.	.	.	.	/	/	/	/	/
CC(CCc1ccccc1)NC(=O)C(Cc1ccccc1)NS(=O)(=O)c1cccs1 (configuration not stated)	.	.	.	80	.	.	.	.	.	.
CCOc1ccc(-c2nnc(-c3cccs3)o2)cc1OCC	.	.	.	.	.	/	/	/	/	/
CCOC(=O)c1sc(NC(=O)c2ccc(C)o2)nc1C	64	70	.	.	.	.	74	91	84	.
Cc1cccc(C(=O)Nc2sc3c(c2C#N)CCCCC3)c1	.	.	.	77	.	.	.	.	.	.
Cc1cc(C=C2C(=O)CCCC2=O)c(C)n1-c1ccccc1	.	.	.	.	.	/	/	/	/	/
COc1ccc(N=C2S/C(=C\c3cccs3)C(=O)N2CC(C)C)cc1	.	.	.	.	.	/	/	/	/	/
Cc1ccc(-c2noc(COC(=O)c3ccco3)n2)cc1	63	78	.	68	/	76	76	95	72	68
SMILES	SENP8 block-1	SENP6 block	SENP8 block-2	SENP7 inh	Platelet DG rel	SENP8 confirm	SENP6 conf	SENP7 conf	Casp3 select	SENP luc ctr
CC(C)(C)c1cc(NC(=O)CSc2nncs2)n(-c2ccccc2)n1	.	.	.	.	.	/	/	/	/	/
Nc1[nH][nH]c(=O)c1N=Nc1cccc(Cl)c1	.	.	.	.	.	/	/	/	/	/
Cc1c(O)ccc(/C(Cc2ccc3ccccc3n2)=N\O)c1O	.	.	.	.	.	/	/	/	/	/
COc1ccc(CCNC(=O)CC(=O)N/N=C/c2ccc(Br)cc2)cc1OC	.	.	.	.	.	/	/	/	/	/
NC(=O)Cn1c(=O)n(CCC(=O)Nc2ccc(F)cc2)c(=O)c2sccc21	.	.	.	.	.	/	/	/	/	/
Cc1ccc(NC(=O)c2noc3c2CCc2ccccc2-3)cc1	.	.	.	.	.	/	/	/	/	/
COc1ccc(-c2cc3ncnc(Cl)c3s2)cc1	83.7	83.4	.	.	.	.	.	.	.	.
COc1ccccc1C(=O)Nc1ccc2c(c1)CCCN2C(=O)c1ccccc1	84	90	.	84	54	85	82	95	85	76
COc1ccc(NC(=O)c2ccccc2)cc1	.	51	.	58	/	.	.	78	79	57
Nn1nnc2ccccc21	.	.	.	.	.	/	/	/	/	/
COc1ccc(C2=CC(=O)N(Nc3ccccc3)C2=O)cc1	.	.	.	.	.	/	/	/	/	/
CCOC(=O)c1sc(NC(=O)Nc2ccccc2)cc1C	81	98	.	89	.	91	91	98	68	72
Cc1cc(NC(=O)c2ccccc2)ncc1NC(=O)c1cccs1	72	64	.	.	.	76	74	93	90	80
COc1ccccc1C(=O)N=c1sc2c(C)ccc(OC)c2n1C	.	58	.	.	.	.	.	.	53	.
COc1ccc([N+](=O)[O-])cc1N(CC(O)CN1C(=O)NC(C)(C)C1=O)S(=O)(=O)c1ccccc1 (configuration not stated)	.	.	.	.	.	/	/	/	/	/
C1=C[C@H]2CC[C@@H]1N(c1ccccc1)O2	/	/	.	.	/	/	/	/	/	/
CC(=O)Nc1ccc(S(=O)(=O)NC2=C(N3CCN(c4ccc(F)cc4)CC3)C(=O)c3ccccc3C2=O)cc1	.	63	78	.	.	.	56	.	53	.
CCOC(=O)Cn1c2ccc(C)cc2c2nc(C)sc21	.	51	.	.	.	.	.	.	.	.
Cc1ccc(-c2nnc(-c3ccccc3)o2)cc1Br	.	59	.	75	.	.	.	.	.	.
COc1ccc(C2NC(=O)CS2)cc1OC (configuration not stated)	.	.	.	.	.	/	/	/	/	/
